Measurements as given in PubChem BioAssay AID1478 (National Center for Advancing Translational Sciences (NCATS), 2009).
The campaign covered roughly 200,000 compounds. About 860 (0.43%) were called active. The call rests on the fitted dose curve; in most records, active means well fitted inhibition curve with a large enough effect; inconclusive means small, poorly fitted or top-dose-only effect; inactive means flat fitted curve, though single readings scatter. Shown is part of a subset that was picked to be rich in actives.

Biological target: Cruzipain (Trypanosoma cruzi) (UniProt P25779)
Sequence (P25779 123-467 limits assumed): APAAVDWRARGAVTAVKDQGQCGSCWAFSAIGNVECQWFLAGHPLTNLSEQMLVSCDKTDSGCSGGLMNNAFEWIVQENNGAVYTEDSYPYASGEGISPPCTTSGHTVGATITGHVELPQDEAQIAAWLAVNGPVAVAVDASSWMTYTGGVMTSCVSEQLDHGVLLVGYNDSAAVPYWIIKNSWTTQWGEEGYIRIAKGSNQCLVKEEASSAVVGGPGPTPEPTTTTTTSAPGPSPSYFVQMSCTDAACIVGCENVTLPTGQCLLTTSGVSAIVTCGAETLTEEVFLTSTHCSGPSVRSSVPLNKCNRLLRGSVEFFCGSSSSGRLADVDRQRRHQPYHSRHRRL
Experiment: qHTS Assay for Promiscuous and Specific Inhibitors of Cruzain (with detergent); further: nearly all actives have a fitted effect of over 40% in size
Details: purified cruzain, Z-FR-AMC fluorescence, 0.01% Triton
Experimental: Cruzain (3.4.22.51) is a cysteine protease from the tropical parasite Trypanosoma cruzi. Dual qHTS experiment was performed against the NCGC compound collection in order to 1) identify novel inhibitors of the enzyme and 2) profile the compound collection for promiscuous inhibitors operating via colloidal aggregation (by performing detergent-free and detergent-containing comparison screens). Cruzain was assayed by the use of fluorogenic coumarin-based substrate Z-FR-AMC: proteolytic cleavage releases AMC, whose fluorescence is measured at 360 nm excitation and 450 nm emission. Purified cruzain was supplied by the labs of Prof. James McKerrow and Brian Shoichet, UC San Francisco.
This assay had 0.01% Triton X-100 concentration. See also releated assay "qHTS Assay for Promiscuous and Specific Inhibitors of Cruzain (without detergent)" with 0.00005% Triton X-100.
See following references for additional details:
Assay Provider: Shoichet, Brian; University of California, San Fancisco
Screening Center PI: Austin, C.P.
Screening Center: NIH Chemical Genomics Center [NCGC]
Buffer: 100 mM Sodium Acetate, pH 5.5, 5 mM DTT, Triton X-100 concentration: 0.01%.
Buffer in columns 3 and 4 as negative control (no enzyme).
Substrate solution: 2 uM final concentration of Z-FR-AMC (catalog number I-1160, Bachem) dispensed throughout the plate.
Enzyme: 1.5 nM Cruzain final concentration in columns 1, 2, 5-48. Column 1 is neutral (100% activity). Column 2 contained titration of covalent inhibitor K11777, starting concentration 1 mM, then 1:2 dilution in duplicate).
Three uL of enzyme or buffer were dispensed to 1536-well Greiner black solid bottom plates. Compounds and controls (23 nL) were transferred via Kalypsys PinTool. The plates were incubated for 15 min at room temperature, and then 1 uL of substrate solution was added to start the reaction. The plates were immediately transferred to and read 4 times every 30 seconds for 2 min on ViewLux High-throughput CCD imager (Perkin-Elmer) using 360 nm excitation and 450 nm emission fluorescence protocol. The fluorescence intensity difference between the third and the first time points (time lapse of 60 seconds) was used to compute reaction progress.
Potency means the concentration at half of the fitted maximal effect.

| Structure (SMILES) | max response, negative = inhibition | Potency |
| --- | --- | --- |
| Cc1cc(C)cc(NS(=O)(=O)c2ccc(-c3cc(C)no3)s2)c1 | -11.1% (inactive) |  |
| CCOc1ccc(CNC(=O)c2cc(=O)[nH]c3ccc(S(=O)(=O)N4CCCCC4)cc23)cc1 | 0.425% (inactive) |  |
| CC(=O)NC1=NN(C(C)=O)C(C)(c2ccc(C)cc2)S1 (centres undefined) | -0.836% (inactive) |  |
| Cc1ccccc1CN1CCC(CNC(=O)c2c(C)oc3ncnc(N4CCCCC4)c23)CC1 | 1.4% (inactive) |  |
| COc1ccccc1CNc1ccc(-c2nc(-c3ccccc3C)no2)cc1[N+](=O)[O-] | -3.81% (inactive) |  |
| O=C(Nc1nnc(SCc2ccccc2)s1)c1ccco1 | 0.832% (inactive) |  |
| COc1cc(OC)c(NC(=O)c2cc(S(=O)(=O)N3CCCC3)cn2C)cc1Cl | -0.944% (inactive) |  |
| c1cncc(-c2nc(N3CCNCC3)c3ccccc3n2)c1 | -1.38% (inactive) |  |
| COc1ccc(CNC(=O)c2cc3cccc(OC)c3oc2=O)cc1 | -0.986% (inactive) |  |
| CCC(=O)N1CCc2cc(CNS(=O)(=O)c3ccc(Br)s3)ccc21 | -0.767% (inactive) |  |
| COc1ccc(-c2noc(-c3ccc(N4CCN(c5ccccc5)CC4)c([N+](=O)[O-])c3)n2)cc1OC | -4.6% (inactive) |  |
| CCCNC(=O)c1ccc2c(c1)ncn2-c1ccc(C)cc1C | 0.948% (inactive) |  |
| COc1ccc(CC(=O)NCCc2sc3nc(-c4ccc(OC)cc4)nn3c2C)cc1 | -3.58% (inactive) |  |
| CNC(=O)c1cc2c(ccc3ccccc32)oc1=N |  | 28.2 µM (active) |
| Cn1c(C(=O)NCCN2CCc3ccccc3C2)cc2c(=O)[nH]c3ccccc3c21 |  | 15.8 µM (active) |
| COc1ccc2c(Sc3ccc(C)cc3)c(C(=O)NC(C)c3ccccc3)[nH]c2c1 (centres undefined) | -7.2% (inactive) |  |
| CCOc1ccc(N2CC(C)Cn3c2nc2c3c(=O)n(Cc3c(F)cccc3Cl)c(=O)n2C)cc1 (centres undefined) | -3.27% (inactive) |  |
| Cc1cccc(NC(=O)/C(=C\c2ccco2)NC(=O)c2ccccc2)c1 | -5.18% (inactive) |  |
| Cc1nn(C(=O)c2c(F)cccc2F)c(C)c1S(=O)(=O)N1CCOCC1 | 0.43% (inactive) |  |
| CCc1ccc(NC(=O)c2cnc3c(-c4ccccc4)c(C)nn3c2C)cc1 | -6.46% (inactive) |  |
| COc1ccc(OC)c(-n2nnc(-c3nc(-c4cc(OC)c(OC)c(OC)c4)no3)c2C)c1 | 2.73% (inactive) |  |
| CC(=O)c1c(O)c(C)c(O)c(Cc2c(O)c3c(c(C(=O)/C=C\c4ccccc4)c2O)OC(C)(C)C=C3)c1O |  | 31.6 µM (active) |

| Structure (SMILES) | max response, negative = inhibition | Potency |
| --- | --- | --- |
| O=C(NCc1ccco1)c1cc(-c2cccnc2)nc2ccc(Cl)cc12 | -13.8% (inactive) |  |
| CCOC(=O)c1c(C)[nH]c(CCC(=O)Nc2ccc(OC)c(OC)c2)c1C | 2.38% (inactive) |  |
| CCn1c(=N)c(C(=O)NCCCOC)cc2c(=O)n3cccc(C)c3nc21 |  | 31.6 µM (active) |
| Cc1ccccc1CNC(=O)c1cccc(NC(=O)c2nsc3ccccc23)c1 | -4.52% (inactive) |  |
| O=C(CCn1c(=S)[nH]c2ccccc2c1=O)NCCCN1CCCC1=O | 0.249% (inactive) |  |
| COc1ccc(N2C(=O)CSC23C(=O)N(Cc2cccc(F)c2)c2ccccc23)cc1Cl (centres undefined) | -6.49% (inactive) |  |
| O=C(CSc1n[nH]c(-c2ccccc2)n1)N1CCCCC1 | 2.8% (inactive) |  |
| O=C(NCc1ccccc1)C(=O)NCC(c1ccco1)S(=O)(=O)c1ccc(Cl)cc1 (centres undefined) | -1.1% (inactive) |  |
| c1ccc(-c2nnc(SCc3nc4ccccc4[nH]3)o2)cc1 |  | 25.1 µM (active) |
| COC(=O)c1ccccc1NC(=O)c1cc(-c2ccccc2O)no1 | -8.5% (inactive) |  |
| Cc1ccc(C)c(Cn2c(CCCNC(=O)C3CCCCC3)nc3ccccc32)c1 | -3.31% (inactive) |  |
| CCC(=O)NCCc1nc2ccccc2n1CC | 4.89% (inactive) |  |
| CC(C)c1ccc(NC(=O)C2CCN(c3nc(-c4ccc(C(C)C)cc4)no3)CC2)cc1 | 0.837% (inactive) |  |
| Cn1c(C(=O)NCCCN2CCN(c3cccc(Cl)c3)CC2)cc2c(=O)n(C)c3ccccc3c21 | -27.7% (inactive) |  |
| Cc1ccc(C)c(NC(CC(=O)c2ccccc2)C(=O)OCC(=O)c2cccs2)c1 (centres undefined) | -3.94% (inactive) |  |
| COCCn1c(SCC(=O)c2cc(C)ccc2C)nc2cc(C(=O)NC3CCCC3)ccc2c1=O | -0.0872% (inactive) |  |
| O=C(CC(c1cccs1)N1Cc2ccccc2C1=O)Nc1ccc(F)cc1F (centres undefined) | -5.84% (inactive) |  |
| CC(=O)N1CCCc2cc(S(=O)(=O)N3CCC(C(=O)NC4CCCCC4)CC3)ccc21 | -0.0735% (inactive) |  |
| O=S(=O)(c1ccc2nc(NCc3ccccc3Cl)ccc2c1)N1CCCCC1 | -1.7% (inactive) |  |
| O=C(COC(=O)[C@H](Cc1ccccc1)NC(=O)c1cccs1)Nc1cc(F)ccc1F |  | 20 µM (active) |
| COc1cc(NC(=O)c2cc(C3CC3)nc3c2c(C)nn3-c2ccccc2)cc(OC)c1 | -4.38% (inactive) |  |
| CCOc1ccccc1NC(=O)CSc1ncc(S(=O)(=O)c2ccc(C(C)(C)C)cc2)c(=O)[nH]1 |  | 28.2 µM (active) |
